HT1080 IDH1KD tx: toxicity to HT-1080 IDH1 knockdown cells (counter line) | Potency, µM (doses to about 46.1 µM), inactives show at the highest dose activity, negative = toxicity, most hits filed as cytotoxic | HT-1080 IDH1 knockdown viability, ATP luminescence, 48 h | AID 686971 | hit rate 2% among 360,000;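 further: 0% = DMSO wells and -100% = cell-free medium wells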
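Assay cells: HT-1080 with IDH1 knockdown, 750 per well, RPMI/5% FBS. Exposure: 48 h at 37 °C following 2 h pre-incubation. Read: CellTiter-Glo luminescence; fitted concentration-response, curve class assigned.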
TGFb SMAD3 inh: blocks TGF-b signaling | HepG2 CAGA-GFP TGF-b/SMAD3 reporter, GFP fluorescence, 18 h; TGF-beta stimulated, 500 pg/mL final | Potency, µM (series often up to 46.1 µM), without a hit: top-dose activity, negative = inhibition, usual class: inhibitors | hit rate 1.2% among 410,000 | AID 588855; further: on the % scale 0 is the no-effect control and ±100 the full control effect; nearly all actives have a fitted effect of over 65% in size
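Inhibition was scored as loss of TGF-beta-induced (500 pg/mL final, 18 hours, 37 degrees C) GFP in HEPG2 cells carrying a CAGA-GFP reporter, in DMEM with 1% FBS. Well GFP was summed per cell; Activity was normalised to unstimulated and stimulated DMSO wells, then concentration-response fitting.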
HT1080-NT tox: kills 2HG-producing HT-1080-NT fibrosarcoma cells | HT-1080-NT fibrosarcoma viability, CellTiter-Glo ATP luminescence, 48 h | hit rate 1.6% among 360,000 | Potency, µM (highest dose often 46.1 µM), inactives show at the highest dose activity, negative = less viability, most hits filed as cytotoxic | AID 686970;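 further: NT is the 2HG producing partner of a matched IDH1 knockdown line; 0% = DMSO-treated cells and -100% = media-only wells without cells; nearly all actives have a fitted effect of over 55% in size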
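750 cells/well, RPMI + 5% FBS; 2 h settle, compound pin-transfer, 48 h at 37 degrees C. CellTiter-Glo 10 min RT, luminescence. Normalized to DMSO and media-only wells.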
TDP1 cell CPT: DT40-hTDP1 cell growth loss with CPT. hit rate 12% among 420,000. Potency, µM (titrated, usually from 46.2 µM), inactives show at the highest dose activity change, negative = growth inhibition, most hits filed as inhibitors. chicken DT40 Tdp1-/-;hTDP1 cells + 20 nM CPT, ATP luminescence, 48 h. AID 686979; further: on the % scale 0 is the no-effect control and ±100 the full control effect; nearly all actives have a fitted effect of over 55% in size
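Chicken DT40 Tdp1-/- cells stably complemented with human TDP1 were seeded at 400 cells/well in medium containing 20 nM camptothecin, exposed to pin-transferred compounds, and grown at 37 °C for at least 48 hr. Viability was read as ATP luminescence.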
HepG2 viability: kills HepG2 cells in TGF-b inhibitor counter-screen; AID 588856; Potency, µM (highest dose often 46.1 µM), for inactives: at the top dose activity change, negative = cytotoxicity, hits mostly cytotoxic; HepG2 CAGA-GFP viability, ATP luminescence, 18 h; hit rate 0.76% among 410,000
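HepG2 CAGA-GFP cells (1000/well, DMEM with 1% FBS) received compound, then TGF-beta at 500 pg/mL final, and were incubated 18 hours at 37 degrees C. Viability was read by CellTiter-Glo luminescence. Media-only wells were set as complete cell-killing and DMSO as no toxicity.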
DT40 TDP1 no CPT: qHTS for Inhibitors of human tyrosyl-DNA phosphodiesterase 1 (TDP1): qHTS in cells in absence of CPT | DT40 Tdp1-/- hTDP1 cells, no CPT, ATP luminescence, 48 h | Potency, µM (highest dose often 46.2 µM), for inactives: at the highest dose activity change, negative = growth inhibition, most hits filed as inhibitors | hit rate 15% among 420,000 | AID 686978, 2013; further: on the % scale 0 is the no-effect control and ±100 the full control effect; nearly all actives have a fitted effect of over 55% in size
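Cells were dispensed at 400 per well, compounds added by pin tool, plates incubated ≥48 hr at 37 °C, then CellTiter-Glo added for 30 min at room temperature before luminescence reading. Line: DT40 Tdp1-/- complemented with hTDP1; camptothecin omitted.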
Active calls of the source: *; ? = inconclusive; . = not tested or not shown; ! = repeats disagree. A selection: hits, their analogues and other compounds. The true share with any hit is near 17%. The call rests on the fitted dose curve; in most records, active means well fitted curve in the direction sought with a large enough effect; inconclusive means small, poorly fitted or top-dose-only effect, or another doubt; inactive means no such curve, though single readings can be large; an effect the other way counts as inactive or inconclusive. Potency means the concentration at half of the fitted maximal effect.

SMILES | HT1080 IDH1KD tx | TGFb SMAD3 inh | HT1080-NT tox | TDP1 cell CPT | HepG2 viability | DT40 TDP1 no CPT
COc1cccc(N2CCN(CC(=O)Nc3ccccc3C(=O)NCCc3ccccc3)CC2)c1 | -8.2% | 4.8% | -9.4% | 20.6µM* | -12.3% | 18.4µM*
CC(C)Cc1nc2cc(NS(=O)(=O)N(C)C)cc(C(=O)N3CCc4sccc4C3)c2n1C | . | . | . | 5.1% | . | 0.0%
O=[N+]([O-])c1ccc(/C=N/N=C/c2ccc([N+](=O)[O-])o2)o1 | 2.91µM* | ? | 4.61µM* | 0.291µM* | -15.5% | 0.731µM*
COc1cc(OC)c2c(-c3ccccc3)cc(=O)oc2c1C(CCN1CCOCC1)c1ccc(N(C)C)cc1 (stereo not drawn) | -19.4% | ? | -1.7% | 5.8µM* | -41.2% | 6.51µM*
CCc1ccccc1S(=O)(=O)Cc1ccc(C(=O)NC(C)C)o1 | -0.8% | -9.4% | 6.5% | ? | -13.3% | -25.6%
COc1ccccc1N1CCN(S(=O)(=O)CCNC(=O)c2cc(=O)c3ccccc3o2)CC1 | -14.3% | -27.8% | -12.4% | ? | -1.9% | 25.9µM*
Cc1cc2oc(C(=O)N3CCN(Cc4ccccc4)CC3)c(C)c2cc1C | -6.0% | 0.0% | 1.9% | 25.9µM* | -37.2% | ?
CCCOc1ccc(-c2nn(-c3ccccc3)cc2/C=C2\SC(N)=NC2=O)cc1C | 8.1% | 11.7% | 12.4% | 16.4µM* | 4.6% | ?
Cc1ccccc1OCCSc1nc(C)c(Cc2ccccc2)c(=O)[nH]1 | . | . | . | ? | -18.6% | -20.2%
CC(C)CCNC(=O)CCSCCC(=O)NCCC(C)C | 6.2% | ? | 20.4% | 9.8% | -17.2% | -0.4%
COc1ccc(CCn2nnnc2C(c2ccc(C)cc2)N2CCN(C)CC2)cc1OC (stereo not drawn) | 5.1% | 12.9% | 3.1% | 2.4% | 1.1% | -9.5%
COc1ccccc1C(=O)COC(=O)C1CCN(S(=O)(=O)c2ccccc2)CC1 | 5.7% | 1.0% | 0.7% | -24.7% | -26.3% | 7.9%
COc1ccc(N2C(=O)C(C)C(Cc3ccc(C)cc3)C2=O)cc1 (stereo not drawn) | 26.4% | 2.1% | 12.8% | 2.6% | -4.7% | -24.2%
COc1ccc(Cn2c(=O)[nH]c3cc(C(=O)N4CCN(c5cc(Cl)ccc5C)CC4)ccc3c2=O)cc1 | . | -8.2% | . | 14.6µM* | -5.3% | 14.6µM*
Cc1sc2nc(C3CC3)nc(N3CCN(C(=O)c4ccc(Cl)cc4)CC3)c2c1C | -24.0% | ? | -16.9% | ? | -15.2% | 18.4µM*
CSCCC(NC(=O)c1ccccc1Cl)C(=O)N(C)Cc1cccs1 (stereo not drawn) | 3.0% | -24.8% | 2.3% | 10.1% | 1.9% | ?
COc1ccc2c(CNCc3ccc(C)o3)c(C(=O)O)n(Cc3ccccc3C)c2c1 | . | 0.1% | . | 7.31µM* | -2.0% | 3.26µM*
O=C(Cn1cc[n+](CC(=O)c2ccccc2)c1)c1ccccc1 | 4.0% | -19.6% | 6.1% | 8.2µM* | 0.2% | 4.11µM*
COc1ccccc1NC(=O)c1sc2nc(-c3ccco3)ccc2c1N | -23.1% | 3.6% | -19.4% | -16.3% | -2.9% | ?
CCN1CCN(c2ncc3c(n2)CCN(Cc2ccc(OC)c(OC)c2)C3)CC1 | . | -5.4% | . | -8.0% | -0.3% | -13.7%
CCN(CC(=O)Nc1ccccc1C(F)(F)F)C(=O)c1ccc(NC(=O)c2cccs2)cc1 | 6.8% | -2.5% | -0.5% | 14.6µM* | 2.2% | 20.6µM*
Cc1ccc(S(=O)(=O)CCNC(=O)Cc2ccccc2)cc1 | -12.4% | 8.4% | -9.7% | 20.6µM* | 3.1% | ?
CN(C)c1ccc(NC(=O)CSc2nc(N)c(C(=O)Nc3ccc(N(C)C)cc3)s2)cc1 | ? | -16.7% | -25.6% | 10µM* | -19.9% | 12.6µM*
COc1cccc2sc(NN)nc12 | ? | -9.4% | -22.1% | ? | -12.7% | ?

Compound activity: PubChem, National Center for Advancing Translational Sciences (NCATS)
